Of roughly 7,900 targets only a part is listed; those with a hit were picked by preference. About 0.6% of all pairs of compound and target were hits.

Sequence of UniProt P30305 (P30305 whole entry, looked up): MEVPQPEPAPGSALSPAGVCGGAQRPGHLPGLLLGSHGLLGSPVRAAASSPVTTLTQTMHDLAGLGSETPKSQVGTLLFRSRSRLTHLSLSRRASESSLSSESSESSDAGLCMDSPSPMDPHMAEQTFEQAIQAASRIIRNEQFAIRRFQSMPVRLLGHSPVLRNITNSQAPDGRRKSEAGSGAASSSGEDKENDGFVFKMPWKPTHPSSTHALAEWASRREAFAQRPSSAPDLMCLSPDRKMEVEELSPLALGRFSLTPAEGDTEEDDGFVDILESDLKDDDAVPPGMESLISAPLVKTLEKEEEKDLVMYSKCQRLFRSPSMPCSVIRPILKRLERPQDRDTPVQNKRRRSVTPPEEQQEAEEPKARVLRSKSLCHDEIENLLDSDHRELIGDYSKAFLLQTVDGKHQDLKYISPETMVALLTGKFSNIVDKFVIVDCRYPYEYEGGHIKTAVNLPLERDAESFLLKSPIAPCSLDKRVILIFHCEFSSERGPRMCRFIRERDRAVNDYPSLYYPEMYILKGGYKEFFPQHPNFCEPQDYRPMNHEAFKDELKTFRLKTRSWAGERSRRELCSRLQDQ
Sequence of UniProt Q5VT25 (Q5VT25 whole entry, looked up): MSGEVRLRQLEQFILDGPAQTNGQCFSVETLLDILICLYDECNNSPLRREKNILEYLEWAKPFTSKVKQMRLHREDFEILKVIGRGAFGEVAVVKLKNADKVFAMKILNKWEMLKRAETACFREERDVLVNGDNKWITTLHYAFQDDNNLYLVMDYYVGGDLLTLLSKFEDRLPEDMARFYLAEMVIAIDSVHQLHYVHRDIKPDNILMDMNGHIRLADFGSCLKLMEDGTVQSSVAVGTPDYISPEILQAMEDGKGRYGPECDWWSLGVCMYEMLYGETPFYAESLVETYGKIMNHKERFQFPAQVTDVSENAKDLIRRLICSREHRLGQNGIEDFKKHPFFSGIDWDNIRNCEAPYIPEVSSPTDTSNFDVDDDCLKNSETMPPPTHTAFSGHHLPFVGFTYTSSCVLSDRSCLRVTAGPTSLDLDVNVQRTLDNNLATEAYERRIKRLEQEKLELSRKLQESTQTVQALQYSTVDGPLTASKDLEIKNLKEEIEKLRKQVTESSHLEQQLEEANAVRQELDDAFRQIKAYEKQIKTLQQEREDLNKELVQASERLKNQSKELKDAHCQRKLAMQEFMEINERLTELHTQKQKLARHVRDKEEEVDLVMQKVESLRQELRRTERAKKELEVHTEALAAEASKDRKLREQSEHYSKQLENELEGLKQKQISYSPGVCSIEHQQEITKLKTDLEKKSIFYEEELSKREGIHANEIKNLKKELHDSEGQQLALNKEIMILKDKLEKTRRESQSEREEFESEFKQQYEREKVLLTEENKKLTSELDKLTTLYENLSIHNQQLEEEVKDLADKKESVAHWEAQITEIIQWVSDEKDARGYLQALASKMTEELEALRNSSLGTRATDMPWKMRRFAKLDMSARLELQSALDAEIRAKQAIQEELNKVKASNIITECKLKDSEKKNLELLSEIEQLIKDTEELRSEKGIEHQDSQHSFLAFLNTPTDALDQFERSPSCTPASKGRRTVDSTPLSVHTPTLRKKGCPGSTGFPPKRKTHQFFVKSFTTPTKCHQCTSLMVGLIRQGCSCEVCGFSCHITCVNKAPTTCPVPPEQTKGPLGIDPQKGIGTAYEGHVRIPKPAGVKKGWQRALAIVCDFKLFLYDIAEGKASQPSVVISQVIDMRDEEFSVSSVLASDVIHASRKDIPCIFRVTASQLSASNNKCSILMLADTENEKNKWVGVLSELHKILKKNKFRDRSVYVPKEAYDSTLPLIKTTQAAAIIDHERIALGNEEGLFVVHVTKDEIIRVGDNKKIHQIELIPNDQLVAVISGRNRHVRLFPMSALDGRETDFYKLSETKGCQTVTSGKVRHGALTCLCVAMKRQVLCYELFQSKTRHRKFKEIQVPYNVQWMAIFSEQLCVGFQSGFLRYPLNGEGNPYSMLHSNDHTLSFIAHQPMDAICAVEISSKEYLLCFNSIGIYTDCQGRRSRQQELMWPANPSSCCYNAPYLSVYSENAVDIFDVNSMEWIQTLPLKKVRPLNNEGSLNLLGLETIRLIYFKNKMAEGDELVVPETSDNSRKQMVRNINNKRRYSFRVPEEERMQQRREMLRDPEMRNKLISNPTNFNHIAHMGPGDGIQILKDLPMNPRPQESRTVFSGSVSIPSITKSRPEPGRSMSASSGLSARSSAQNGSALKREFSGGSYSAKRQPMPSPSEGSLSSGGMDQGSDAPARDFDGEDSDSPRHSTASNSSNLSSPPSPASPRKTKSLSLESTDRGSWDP
Sequence of UniProt P61024 (P61024 whole entry, looked up): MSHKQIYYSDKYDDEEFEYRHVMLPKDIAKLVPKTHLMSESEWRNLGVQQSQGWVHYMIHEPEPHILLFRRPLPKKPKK
Sequence of UniProt Q14839 (Q14839 whole entry, looked up): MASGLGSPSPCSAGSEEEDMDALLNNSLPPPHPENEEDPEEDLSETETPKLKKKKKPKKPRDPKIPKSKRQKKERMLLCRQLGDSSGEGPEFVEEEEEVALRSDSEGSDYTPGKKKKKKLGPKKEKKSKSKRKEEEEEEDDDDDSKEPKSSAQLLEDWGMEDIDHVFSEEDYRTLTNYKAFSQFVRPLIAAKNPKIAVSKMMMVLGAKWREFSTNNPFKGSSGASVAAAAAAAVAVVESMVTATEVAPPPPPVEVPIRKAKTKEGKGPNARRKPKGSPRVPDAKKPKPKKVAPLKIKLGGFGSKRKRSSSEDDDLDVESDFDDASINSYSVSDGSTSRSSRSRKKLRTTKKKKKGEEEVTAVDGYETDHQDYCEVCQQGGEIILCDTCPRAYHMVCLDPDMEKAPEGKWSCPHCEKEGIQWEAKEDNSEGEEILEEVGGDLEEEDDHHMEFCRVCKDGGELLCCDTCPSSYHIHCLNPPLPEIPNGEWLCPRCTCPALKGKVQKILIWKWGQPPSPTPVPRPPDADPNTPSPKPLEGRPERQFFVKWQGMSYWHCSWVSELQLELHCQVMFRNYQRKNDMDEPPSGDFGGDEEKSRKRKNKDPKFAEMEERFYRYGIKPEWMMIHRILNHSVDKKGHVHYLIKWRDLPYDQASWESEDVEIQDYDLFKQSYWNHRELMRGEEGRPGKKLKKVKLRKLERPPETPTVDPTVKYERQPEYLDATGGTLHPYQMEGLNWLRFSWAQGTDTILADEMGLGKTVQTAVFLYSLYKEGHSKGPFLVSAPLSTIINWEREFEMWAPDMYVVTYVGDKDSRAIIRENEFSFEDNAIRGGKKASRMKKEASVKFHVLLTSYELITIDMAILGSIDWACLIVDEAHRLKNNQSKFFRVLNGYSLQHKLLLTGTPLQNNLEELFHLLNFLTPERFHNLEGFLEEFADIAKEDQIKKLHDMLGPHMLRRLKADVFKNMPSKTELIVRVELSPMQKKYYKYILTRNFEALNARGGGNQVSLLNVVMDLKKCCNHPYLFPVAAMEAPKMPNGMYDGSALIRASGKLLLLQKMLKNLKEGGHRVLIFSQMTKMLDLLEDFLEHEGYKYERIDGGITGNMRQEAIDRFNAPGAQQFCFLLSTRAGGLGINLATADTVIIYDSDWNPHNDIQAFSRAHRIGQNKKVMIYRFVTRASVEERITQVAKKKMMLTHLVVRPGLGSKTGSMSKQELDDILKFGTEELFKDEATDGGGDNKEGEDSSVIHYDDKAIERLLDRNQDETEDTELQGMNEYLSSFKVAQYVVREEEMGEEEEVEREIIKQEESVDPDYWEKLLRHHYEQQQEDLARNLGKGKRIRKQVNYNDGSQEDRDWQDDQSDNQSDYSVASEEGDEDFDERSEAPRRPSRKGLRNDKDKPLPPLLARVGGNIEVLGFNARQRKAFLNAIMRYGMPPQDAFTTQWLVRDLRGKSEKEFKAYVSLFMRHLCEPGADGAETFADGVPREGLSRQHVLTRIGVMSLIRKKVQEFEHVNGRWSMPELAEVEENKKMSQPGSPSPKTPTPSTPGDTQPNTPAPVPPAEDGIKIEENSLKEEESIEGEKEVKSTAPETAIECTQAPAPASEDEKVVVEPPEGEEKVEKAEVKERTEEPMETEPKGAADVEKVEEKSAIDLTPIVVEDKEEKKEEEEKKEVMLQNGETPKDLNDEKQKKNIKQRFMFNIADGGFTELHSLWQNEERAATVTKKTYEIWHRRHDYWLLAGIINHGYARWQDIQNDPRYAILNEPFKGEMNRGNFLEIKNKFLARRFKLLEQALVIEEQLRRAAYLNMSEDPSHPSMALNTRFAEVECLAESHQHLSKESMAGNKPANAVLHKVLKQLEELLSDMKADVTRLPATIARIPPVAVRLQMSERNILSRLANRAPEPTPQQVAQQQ
Sequence of UniProt P12277 (P12277 whole entry, looked up): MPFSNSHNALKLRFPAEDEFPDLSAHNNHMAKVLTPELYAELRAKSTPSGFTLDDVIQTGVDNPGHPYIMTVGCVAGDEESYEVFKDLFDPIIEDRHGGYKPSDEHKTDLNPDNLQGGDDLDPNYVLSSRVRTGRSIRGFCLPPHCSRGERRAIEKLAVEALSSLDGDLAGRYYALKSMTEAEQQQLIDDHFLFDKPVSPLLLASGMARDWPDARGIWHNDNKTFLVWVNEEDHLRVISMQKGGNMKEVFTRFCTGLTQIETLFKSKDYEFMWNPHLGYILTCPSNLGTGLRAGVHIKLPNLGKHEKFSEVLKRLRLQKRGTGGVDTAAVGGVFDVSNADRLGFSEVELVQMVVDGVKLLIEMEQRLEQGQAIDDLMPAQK
Sequence of UniProt P08174 (P08174 whole entry, looked up): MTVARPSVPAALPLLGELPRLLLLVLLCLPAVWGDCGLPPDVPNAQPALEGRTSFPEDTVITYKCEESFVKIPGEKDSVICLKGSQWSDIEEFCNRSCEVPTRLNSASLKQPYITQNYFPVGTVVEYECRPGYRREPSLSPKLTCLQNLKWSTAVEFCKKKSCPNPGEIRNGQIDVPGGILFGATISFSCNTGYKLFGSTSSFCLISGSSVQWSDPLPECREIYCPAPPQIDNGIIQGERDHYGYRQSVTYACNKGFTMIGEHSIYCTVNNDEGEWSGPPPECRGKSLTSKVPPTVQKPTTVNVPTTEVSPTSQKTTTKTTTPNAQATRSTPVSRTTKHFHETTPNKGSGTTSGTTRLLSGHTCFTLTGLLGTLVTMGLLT

Compound in one experiment: CC1=C(C=C(C=C1)NC(=O)C2=CC(=CC=C2)C(C)(C)C#N)NC3=CC4=C(C=C3)N=CN(C4=O)C
Kind of experiment: log2 fold change, soluble protein after heating vs DMSO (PISA); higher = thermal stabilisation; K562 cells, 10 uM, 30 min; active = over 0.2 and 3.5 SD of the protein, either way, in both replicates (recomputed). The procedure, abridged: (§1)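 K562 cells at 2×10^6 cells/mL were exposed to 10 μM compound for 30 min, then aliquots were heated for 3 min across 48°C-58°C, pooled, and extracted in PBS containing 0.5% NP-40 at 4°C. The supernatant after 21,000xg for 90 min was taken as soluble protein and measured by TMTpro 16plex LC-MS/MS with channel sums equalised. Thermal stability is reported relative to control samples, with values from duplicates. Fold changes are given on a log2 scale.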
As to CCNB1 (UniProt P14635), the log2 fold change is 0.021 (inactive).

For the target CLSPN (UniProt Q9HAW4), the log2 fold change is -0.048 (inactive).

CDK6 (UniProt Q00534): the log2 fold change is -0.037 (inactive).

Turning to CCNK isoform 4 (UniProt O75909), the log2 fold change was 0 (inactive).

For the target C16orf58 (UniProt Q96GQ5), the log2 fold change was -0.04 (inactive).

As for CDC25B isoform 4 (UniProt P30305), the log2 fold change is 0.203 (inactive).

As for CPQ (UniProt Q9Y646), the log2 fold change was 0.001 (inactive).

On to CCDC57 (UniProt Q2TAC2), for which the log2 fold change was 0.004 (inactive).

As to C9orf72 (UniProt Q96LT7), the log2 fold change is 0.108 (inactive).

On to CASP3 (UniProt P42574), for which the log2 fold change is -0.049 (inactive).

For the target CLASP2 isoform 3 (UniProt O75122), the log2 fold change was -0.032 (inactive).

Take CCM2 isoform 2 (UniProt Q9BSQ5): the log2 fold change was -0.072 (inactive).

On to CCDC9 (UniProt Q9Y3X0), for which the log2 fold change was -0.042 (inactive).

In the case of CETN2 (UniProt P41208), the log2 fold change was -0.015 (inactive).

As for CKB (UniProt P12277), the log2 fold change was 0.016 (inactive).

Consider CKS1B (UniProt P61024), for which the log2 fold change is -0.043 (inactive).

On to CDC42BPA isoform 6 (UniProt Q5VT25), for which the log2 fold change was 0.151 (inactive).

Consider COX20 isoform 2 (UniProt Q5RI15), for which the log2 fold change is 0.035 (inactive).

On to CHKA (UniProt P35790), for which the log2 fold change was -0.011 (inactive).

For the target CNOT1 (UniProt A5YKK6), the log2 fold change is 0.016 (inactive).

Consider CHAMP1 (UniProt Q96JM3), for which the log2 fold change is -0.003 (inactive).

Consider CHERP (UniProt Q8IWX8), for which the log2 fold change was -0.042 (inactive).

Take CERT isoform 3 (UniProt Q9Y5P4): the log2 fold change is 0.154 (inactive).

Turning to CNOT7 (UniProt Q9UIV1), the log2 fold change is 0.046 (inactive).

For the target CPT2 (UniProt P23786), the log2 fold change is 0.313 (inactive).

In the case of COA6 isoform 2 (UniProt Q5JTJ3), the log2 fold change is -0.054 (inactive).

As to COMMD2 (UniProt Q86X83), the log2 fold change was -0.014 (inactive).

With CES2 isoform 4 (UniProt O00748), the log2 fold change is -0.003 (inactive).

For CA1 (UniProt P00915), the log2 fold change was -0.028 (inactive).

Turning to CHD4 isoform 2 (UniProt Q14839), the log2 fold change is 0.011 (inactive).

As to CD55 isoform 7 (UniProt P08174), the log2 fold change is 0.037 (inactive).

Consider CLPTM1L (UniProt Q96KA5), for which the log2 fold change was -0.014 (inactive).

On to CSE1L (UniProt P55060), for which the log2 fold change was 0.021 (inactive).

In the case of C4A (UniProt P0C0L4), the log2 fold change was -0.154 (inactive).

For the target CDK16 isoform 2 (UniProt Q00536), the log2 fold change was 0.003 (inactive).

On to CLUH (UniProt O75153), for which the log2 fold change was -0.017 (inactive).

Compound in another experiment: CC1=C(C=C(C=C1)NC(=O)C2=CC(=CC=C2)N(C)C)NC(=O)C3=CC=C(C=C3)O
The description is as above. The gist of the method: as §1
Regarding CCNB1 (UniProt P14635), the log2 fold change is -0.043 (inactive).

CLSPN (UniProt Q9HAW4): the log2 fold change is 0.003 (inactive).

On to CDK6 (UniProt Q00534), for which the log2 fold change is 0.01 (inactive).

With CCNK isoform 4 (UniProt O75909), the log2 fold change was 0.032 (inactive).

Regarding C16orf58 (UniProt Q96GQ5), the log2 fold change was 0.001 (inactive).

For the target CDC25B isoform 4 (UniProt P30305), the log2 fold change was -0.022 (inactive).

Consider CPQ (UniProt Q9Y646), for which the log2 fold change is 0.025 (inactive).

With CCDC57 (UniProt Q2TAC2), the log2 fold change was 0.02 (inactive).

For the target C9orf72 (UniProt Q96LT7), the log2 fold change is -0.009 (inactive).

For the target CASP3 (UniProt P42574), the log2 fold change is 0.086 (inactive).

On to CLASP2 isoform 3 (UniProt O75122), for which the log2 fold change was -0.01 (inactive).

For the target CCM2 isoform 2 (UniProt Q9BSQ5), the log2 fold change is -0.068 (inactive).

Turning to CCDC9 (UniProt Q9Y3X0), the log2 fold change is 0.007 (inactive).

On to CETN2 (UniProt P41208), for which the log2 fold change was -0.016 (inactive).

On to CKB (UniProt P12277), for which the log2 fold change was -0.006 (inactive).

CKS1B (UniProt P61024): the log2 fold change is -0.094 (inactive).

On to CDC42BPA isoform 6 (UniProt Q5VT25), for which the log2 fold change is -0.079 (inactive).

Regarding COX20 isoform 2 (UniProt Q5RI15), the log2 fold change is -0.041 (inactive).

In the case of CHKA (UniProt P35790), the log2 fold change is -0.048 (inactive).

For CNOT1 (UniProt A5YKK6), the log2 fold change was -0.007 (inactive).

For CHAMP1 (UniProt Q96JM3), the log2 fold change is -0.018 (inactive).

CHERP (UniProt Q8IWX8): the log2 fold change is -0.088 (inactive).

In the case of CERT isoform 3 (UniProt Q9Y5P4), the log2 fold change was -0.103 (inactive).

On to CNOT7 (UniProt Q9UIV1), for which the log2 fold change was -0.043 (inactive).

Turning to CPT2 (UniProt P23786), the log2 fold change is -0.105 (inactive).

Regarding COA6 isoform 2 (UniProt Q5JTJ3), the log2 fold change was -0.012 (inactive).

On to COMMD2 (UniProt Q86X83), for which the log2 fold change was -0.051 (inactive).

Turning to CES2 isoform 4 (UniProt O00748), the log2 fold change is -0.072 (inactive).

In the case of CA1 (UniProt P00915), the log2 fold change was -0.008 (inactive).

As to CHD4 isoform 2 (UniProt Q14839), the log2 fold change is -0.028 (inactive).

Take CD55 isoform 7 (UniProt P08174): the log2 fold change is -0.006 (inactive).

Turning to CLPTM1L (UniProt Q96KA5), the log2 fold change was 0.01 (inactive).

With CSE1L (UniProt P55060), the log2 fold change is -0.006 (inactive).

For the target C4A (UniProt P0C0L4), the log2 fold change was 0.19 (inactive).

For CDK16 isoform 2 (UniProt Q00536), the log2 fold change is -0.017 (inactive).

For CLUH (UniProt O75153), the log2 fold change is -0.08 (inactive).

The values above are taken from the supplement of paper PMC10849652.
